Data on 13 molecules can be found in PubChem BioAssay (NCATS).

Assay [1] in a line: Cellular Toxicity (caspase-3) N2a (AID 665).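 Note: compound exposure lasted 16 h at 37 °C before readout.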 The essentials:
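Plated mouse neuroblastoma N2a cells received titrated compounds for 16 h in complete medium. Caspase activity was then detected with a peptide-aminoluciferin luminescent reagent.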

Assay [2] can be described thus: Cellular Toxicity (caspase-3) NIH 3T3 (AID 666).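 Note: caspase signal read after 16 h compound exposure; 0% = DMSO basal and 100% = 100 µM tamoxifen stimulation.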 In a few lines:
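Concentration-response qHTS in NIH 3T3 mouse fibroblasts scores caspase-3/7 activation as rising luminescence after 16 hr compound exposure. Signals are scaled between DMSO-only and 100 uM tamoxifen.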

The nature of assay [3]: Cellular Toxicity (caspase-3) Renal Proximal Tubule (AID 667).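 Note: cells exposed to compound for 16 hours at 37 °C before detection; 0% = DMSO basal and 100% = 10 µM staurosporine.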 In a few lines: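 Caspase 3/7 activation measured by luminescent aminoluciferin release in primary rat proximal tubule cells after 16 hr compound exposure at 37 °C. AC50 from Hill-fitted concentration-response, scaled between DMSO and 10 uM staurosporine.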
In assay [4] the target is Cytochrome P450 3A4 (Homo sapiens) (UniProt P08684). The assay is described as follows: qHTS Assay for Inhibitors and Substrates of Cytochrome P450 3A4 (AID 884). Note: series mostly up to about 57 µM; % is set by controls: 0 for no effect and ±100 for the full control effect; nearly all actives have a fitted effect of over 50% in size. The essentials:
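20 nM human CYP3A4 with 25 uM Luciferin-PPXE (at KM) in 200 mM KPO4, preincubated 10 min with compound; NADPH regeneration started a 60 min RT reaction. Luciferin detected by luminescence, normalized to 57 uM ketoconazole as full inhibition.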
(In qHTS, concentration-response curves come from the screen itself.)

Assay [5] can be described thus: Confirmation and Secondary Assay for Modulators of Hemoglobin Beta Chain Splicing at IVS2 654 locus (AID 910).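 Note: HeLa cells stably carrying EGFP split by mutant beta-globin IVS2-654 intron; % of control where 0% means no effect.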 The essentials: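 HeLa cells stably expressing EGFP interrupted by β-globin IVS2-654 intron, seeded overnight in Opti-MEM/2% FCS, then treated 2 days at 37 °C. Restored splicing read as total peak GFP intensity per well by laser scanning cytometry (488 nm excitation, 500–520 nm emission); 500 nM antisense PNA as control.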

The nature of assay [6]: Cell Viability - LYMP2-001 (AID 921).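 Note: series mostly up to about 92 µM; 0% = DMSO only and full inhibition = tetraoctylammonium bromide control wells; nearly all actives have a fitted effect of over 70% in size.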 The essentials: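 Cellular ATP loss read by luciferase luminescence after 24 h compound exposure at 37 C in complete medium. LYMP2-001 lymphoblastoid cells, 2500/well; qHTS concentration-response data fitted with Hill equation for AC50.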
Assay [7] can be described thus: Confirmation and Secondary Assay for Modulators of Hemoglobin Beta Chain Splicing at IVS2 705 locus (AID 930).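 Note: HeLa cells stably expressing the EGFP-705 splicing reporter; GFP fluorescence per well restored by corrected splicing of the IVS2-705 intron in EGFP; series mostly up to about 46 µM; % of control where 0% means no effect.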 The essentials:
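Assay measures total GFP intensity per well in HeLa EGFP-705 cells after 2 days with compound; mis-splicing normally truncates EGFP, so fluorescence indicates corrected splicing.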

Assay [8] can be described thus: MultiTox-Fluor Cytotoxicity Assay - LYMP1-001 - Dead Cells (AID 946). Note: potency is the fitted concentration of half-maximal effect. In a few lines:
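Seed 2500 LYMP1-001 cells/well, incubate 5 hr at 37 C; add compound, 16 hr at 37 C; add MultiTox-Fluor reagent, 60 min RT; read dead-cell fluorescence Ex/Em=485/520. Normalize to DMSO and 15 uM tetraoctylammonium bromide.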

For assay [9], the target named is Guanine nucleotide-binding protein G(i) subunit alpha-1 (Homo sapiens) (UniProt P63096). The assay is described as follows: qHTS Assay for Inhibitors of RGS12 GoLoco Motif Activity (Green Fluorophore) (AID 879).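 Note: 0% = labeled peptide with Gαi1 and full inhibition = labeled peptide alone without protein; negative values mean loss of peptide binding seen as reduced polarization.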 The essentials: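 Fluorescence polarization assay: 50 nM Gαi1 with 10 nM FITC-labeled RGS12 GoLoco peptide in 10 mM Tris pH 7.5, 150 mM NaCl, 0.1 mM GDP, 0.05% NP40, 10 min at room temperature with compound.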

Assay [10] is described as follows: qHTS Assay for Identification of Small Molecule Antagonists for NFkB Signaling Pathway (AID 895; active = well fitted inhibition curve with a large enough effect in the signal ratio, with a control signal flat, not every such curve was filed as active; the % refers to the signal ratio; note: potency is the fitted concentration of half-maximal effect). In a few lines: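 ME-180 NFkB-bla cells (beta-lactamase under NFkB response element), plated overnight, treated with compound then 10 pM TNF alpha (about EC50) for 5 hrs at 37 C. LiveBLAzer FRET read at 460/530 nm emission, 405 nm excitation.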
Assay [11] can be described thus: qHTS Assay for Identification of Small Molecule Agonists for Thrombopoietin (TPO) Signaling Pathway (AID 917). Note: % is set by controls: 0 for no effect and ±100 for the full control effect. In a few lines:
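Reporter: GpIIb promoter–luciferase in murine Ba/F3 expressing human TPO receptor. Pre-starved of IL-3 overnight; compounds with 26 pM TPO, 24 hrs, 37 C/5% CO2; luminescence read.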

Assay [12] addresses Muscarinic acetylcholine receptor M1 (Rattus norvegicus) (UniProt P08482). The assay is described as follows: qHTS Assay for Antagonists of Acetylcholine Muscarinic M1 Receptor: Measurement of IP-One Response (AID 944). Note: nearly all actives have a fitted effect of over 75% in size. Note: potency is the fitted concentration of half-maximal effect. The essentials: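 Steps: plate transfected CHO-M1 cells overnight; add test compound, 10 min; add carbachol (200 nM, EC80) in stimulation buffer with LiCl; incubate 30 min; add labelled IP1 tracer and anti-IP1 antibody in lysis buffer; read HTRF after 10 min.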

Assay [13] addresses Pyruvate kinase (Leishmania mexicana) (UniProt Q27686). The assay is described as follows: qHTS Validation Assay for Inhibitors of Leishmania Mexicana Pyruvate Kinase (AID 945).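 Note: 0% = DMSO only neutral control wells.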 In a few lines: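 Pyruvate kinase activity of E451W LmPYK (0.2 nM) was followed as ATP output after 1 h at room temperature with 0.5 mM PEP and 0.1 mM ADP, detected by PKLight luminescence.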
Assay [14] has as its target Cytochrome P450 3A4 (Homo sapiens) (UniProt P08684). Kind of assay: qHTS Assay for Activators of Cytochrome P450 3A4 (AID 885). Note: nearly all actives have a fitted effect of over 65% in size. In a few lines: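 Steps: enzyme/substrate mix dispensed; compound added, 10 min RT; NADPH regeneration solution added, 60 min RT; luciferin detection buffer stops reaction; 20 min later luminescence measured.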
The nature of assay [15]: qHTS Assay for Identification of Small Molecule Agonists for Hypoxia Response Element Signaling Pathway (AID 914; active = well fitted activation curve with a large enough effect in the signal ratio, with a control signal flat, not every such curve was filed as active; the % refers to the signal ratio; note: % of control where 0% means no effect). As to conditions: ME-180 (cervical carcinoma) HRE-bla reporter, beta-lactamase ratio, CoCl2, 17 h; active compounds read high. In a few lines: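 Compounds in a titration series were added to ME-180 reporter cells alongside an EC50 level of CoCl2. After 17 hours, beta-lactamase activity was read as the 460nm/530nm emission ratio of CCF4, giving AC50 values.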

The target of assay [16] is Cytochrome P450 2C9 (Homo sapiens) (UniProt P11712). The assay is described as follows: qHTS Assay for Inhibitors and Substrates of Cytochrome P450 2C9 (AID 883). Note: nearly all actives have a fitted effect of over 60% in size. Note: potency is the fitted concentration of half-maximal effect. In a few lines:
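Human CYP2C9 (10nM) with Luciferin-H at 100uM (its KM) in 25mM KPO4; compound preincubated 10 min at 37C, then NADPH regeneration for 60 min at 37C. Luciferin read by luminescence after detection reagent; normalized to 57uM sulphaphenazole as full inhibition.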

A short description of assay [17]: qHTS Assay for Identification of Small Molecule Antagonists for Thrombopoietin (TPO) Signaling Pathway (AID 918). Note: potency is the fitted concentration of half-maximal effect; nearly all actives have a fitted effect of over 60% in size. As to conditions: TPO-dependent cell signaling reporter, antagonist mode. In a few lines:
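First, Ba/F3 reporter cells expressing human TPO receptor were held overnight without IL-3. Next, compound and 26 pM TPO were added. After 24 hrs incubation at 37 C, luciferase luminescence under the Glycoprotein IIb promoter was recorded.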

The target of assay [18] is Muscarinic acetylcholine receptor M1 (Rattus norvegicus) (UniProt P08482). The assay is described as follows: qHTS Assay for Antagonists of Acetylcholine Muscarinic M1 Receptor: Kinetic Measurement of Intracellular Calcium Response (AID 943).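 Note: Fluo-4 calcium signal as peak divided by basal fluorescence over 4 min; series mostly up to about 35 µM; nearly all actives have a fitted effect of over 75% in size.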 The essentials:
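Intracellular calcium flux, recorded with Fluo-4 in a kinetic plate reader, served as signal; the response to carbachol at EC80 (100 nM final) was taken as maximal over minimal fluorescence after a 10 min compound pre-incubation in rat M1-CHO cells.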

The target of assay [19] is Cytochrome P450 2D6 (Homo sapiens) (UniProt P10635). Kind of assay: qHTS Assay for Inhibitors and Substrates of Cytochrome P450 2D6 (AID 891). Note: nearly all actives have a fitted effect of over 60% in size. Note: potency is the fitted concentration of half-maximal effect. The essentials:
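Human CYP2D6 (5 nM) with 30 uM Luciferin-ME EGE (at Km) in 100 mM KPO4, compound preincubated 10 min, then NADPH regeneration system for 60 min at room temperature. Luciferin read by luminescence; normalized to 1.43 uM quinidine.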

The target in assay [20] is Cytochrome P450 2C19 (Homo sapiens) (UniProt P33261). The assay is described as follows: qHTS Assay for Inhibitors and Substrates of Cytochrome P450 2C19 (AID 899). Note: nearly all actives have a fitted effect of over 60% in size. Note: potency is the fitted concentration of half-maximal effect. The essentials: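 5 nM human CYP2C19 with 10uM Luciferin-H EGE (at KM) in 50mM KPO4, compound preincubated 10 min at 37C, then NADPH regeneration for 60 min at 37C. Luciferin read by luminescence after detection reagent; normalized to 57uM ketoconazole as full inhibition.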

SMILES strings stand for the structures. Values without a mark were called inactive. Inconclusive results are not listed. Active and inactive are the calls of the source. Unless noted, calls come from the whole dose curve; as a rule, active = well fitted curve in the direction sought with a large enough effect; inconclusive = small, poorly fitted or top-dose-only effect, or another doubt; inactive = no such curve, though single readings can be large; an effect the other way counts as inactive or inconclusive.

Pyruvate kinase (Leishmania mexicana), sequence (Q27686 2-499 E452W): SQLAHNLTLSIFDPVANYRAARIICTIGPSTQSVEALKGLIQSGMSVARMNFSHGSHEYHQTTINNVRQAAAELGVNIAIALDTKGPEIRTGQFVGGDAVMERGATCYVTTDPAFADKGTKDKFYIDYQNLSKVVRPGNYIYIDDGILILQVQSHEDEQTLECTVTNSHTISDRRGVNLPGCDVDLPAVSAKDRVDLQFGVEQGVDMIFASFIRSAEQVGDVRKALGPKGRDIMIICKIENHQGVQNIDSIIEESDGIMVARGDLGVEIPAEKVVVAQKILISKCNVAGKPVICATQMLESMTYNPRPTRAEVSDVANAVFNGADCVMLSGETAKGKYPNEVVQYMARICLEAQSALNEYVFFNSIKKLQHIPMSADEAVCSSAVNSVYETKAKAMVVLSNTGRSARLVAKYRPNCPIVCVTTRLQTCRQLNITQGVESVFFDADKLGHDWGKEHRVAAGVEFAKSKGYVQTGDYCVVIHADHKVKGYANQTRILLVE
Guanine nucleotide-binding protein G(i) subunit alpha-1 (Homo sapiens), sequence (P63096 whole entry, looked up): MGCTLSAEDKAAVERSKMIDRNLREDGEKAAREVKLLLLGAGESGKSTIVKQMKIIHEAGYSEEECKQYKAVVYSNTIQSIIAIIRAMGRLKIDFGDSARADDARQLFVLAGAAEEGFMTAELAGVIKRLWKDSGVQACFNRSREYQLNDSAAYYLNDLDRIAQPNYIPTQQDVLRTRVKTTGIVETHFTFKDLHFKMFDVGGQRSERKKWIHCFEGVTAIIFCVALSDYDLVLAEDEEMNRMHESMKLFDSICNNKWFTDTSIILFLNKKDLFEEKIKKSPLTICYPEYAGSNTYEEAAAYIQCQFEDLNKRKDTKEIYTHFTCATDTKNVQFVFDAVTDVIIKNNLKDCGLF
Cytochrome P450 3A4 (Homo sapiens), sequence (P08684 whole entry, looked up): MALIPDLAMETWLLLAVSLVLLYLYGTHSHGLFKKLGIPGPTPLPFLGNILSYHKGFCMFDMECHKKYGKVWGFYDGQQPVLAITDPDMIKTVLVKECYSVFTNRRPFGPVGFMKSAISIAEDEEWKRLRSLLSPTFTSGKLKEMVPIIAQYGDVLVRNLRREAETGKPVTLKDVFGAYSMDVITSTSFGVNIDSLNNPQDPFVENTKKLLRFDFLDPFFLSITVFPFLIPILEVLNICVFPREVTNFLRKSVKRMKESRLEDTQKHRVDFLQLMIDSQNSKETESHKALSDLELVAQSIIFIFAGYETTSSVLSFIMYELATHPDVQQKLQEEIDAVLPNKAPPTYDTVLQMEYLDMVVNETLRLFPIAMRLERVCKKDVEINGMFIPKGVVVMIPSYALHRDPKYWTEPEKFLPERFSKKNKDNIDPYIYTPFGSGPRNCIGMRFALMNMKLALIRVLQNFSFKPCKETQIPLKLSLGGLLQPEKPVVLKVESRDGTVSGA
Cytochrome P450 2C9 (Homo sapiens), sequence (P11712 whole entry, looked up): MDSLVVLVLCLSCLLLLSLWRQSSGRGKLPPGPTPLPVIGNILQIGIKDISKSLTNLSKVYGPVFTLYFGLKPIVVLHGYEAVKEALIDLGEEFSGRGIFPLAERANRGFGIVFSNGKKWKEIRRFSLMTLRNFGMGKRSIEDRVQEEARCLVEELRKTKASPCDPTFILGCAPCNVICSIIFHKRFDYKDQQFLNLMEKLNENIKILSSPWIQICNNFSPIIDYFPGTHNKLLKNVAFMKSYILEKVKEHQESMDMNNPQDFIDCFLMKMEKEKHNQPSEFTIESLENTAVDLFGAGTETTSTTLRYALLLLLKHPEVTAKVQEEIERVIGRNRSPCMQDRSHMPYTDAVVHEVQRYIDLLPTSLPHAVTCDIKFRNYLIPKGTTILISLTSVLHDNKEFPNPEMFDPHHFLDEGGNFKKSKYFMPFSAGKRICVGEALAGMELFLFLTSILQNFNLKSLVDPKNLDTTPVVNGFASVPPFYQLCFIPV
Muscarinic acetylcholine receptor M1 (Rattus norvegicus), sequence (P08482 whole entry, looked up): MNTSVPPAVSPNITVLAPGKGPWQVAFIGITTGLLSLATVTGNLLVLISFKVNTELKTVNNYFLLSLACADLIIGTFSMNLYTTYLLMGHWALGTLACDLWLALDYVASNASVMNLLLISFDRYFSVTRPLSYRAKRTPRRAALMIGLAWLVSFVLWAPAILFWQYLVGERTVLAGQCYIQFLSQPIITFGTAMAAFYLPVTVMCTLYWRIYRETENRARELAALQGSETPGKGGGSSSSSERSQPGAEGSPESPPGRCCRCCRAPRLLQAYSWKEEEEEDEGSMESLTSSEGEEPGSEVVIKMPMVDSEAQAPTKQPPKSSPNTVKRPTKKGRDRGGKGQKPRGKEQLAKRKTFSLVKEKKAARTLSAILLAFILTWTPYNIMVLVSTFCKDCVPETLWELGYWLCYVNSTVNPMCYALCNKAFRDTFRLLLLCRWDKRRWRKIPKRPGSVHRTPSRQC
Cytochrome P450 2D6 (Homo sapiens), sequence (P10635 whole entry, looked up): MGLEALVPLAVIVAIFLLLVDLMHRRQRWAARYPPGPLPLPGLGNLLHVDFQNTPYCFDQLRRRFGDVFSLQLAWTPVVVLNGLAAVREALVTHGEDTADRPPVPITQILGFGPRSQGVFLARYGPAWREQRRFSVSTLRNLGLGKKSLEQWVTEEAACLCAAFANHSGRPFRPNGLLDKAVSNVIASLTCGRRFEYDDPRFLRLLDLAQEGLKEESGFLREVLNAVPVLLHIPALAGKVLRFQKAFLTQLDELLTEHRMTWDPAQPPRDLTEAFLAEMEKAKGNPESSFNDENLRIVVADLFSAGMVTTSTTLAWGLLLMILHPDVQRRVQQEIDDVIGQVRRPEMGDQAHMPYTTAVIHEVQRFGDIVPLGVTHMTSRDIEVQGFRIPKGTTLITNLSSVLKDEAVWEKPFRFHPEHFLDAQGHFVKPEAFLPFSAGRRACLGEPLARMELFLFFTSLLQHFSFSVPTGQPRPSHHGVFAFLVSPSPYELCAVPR
Cytochrome P450 2C19 (Homo sapiens), sequence (P33261 whole entry, looked up): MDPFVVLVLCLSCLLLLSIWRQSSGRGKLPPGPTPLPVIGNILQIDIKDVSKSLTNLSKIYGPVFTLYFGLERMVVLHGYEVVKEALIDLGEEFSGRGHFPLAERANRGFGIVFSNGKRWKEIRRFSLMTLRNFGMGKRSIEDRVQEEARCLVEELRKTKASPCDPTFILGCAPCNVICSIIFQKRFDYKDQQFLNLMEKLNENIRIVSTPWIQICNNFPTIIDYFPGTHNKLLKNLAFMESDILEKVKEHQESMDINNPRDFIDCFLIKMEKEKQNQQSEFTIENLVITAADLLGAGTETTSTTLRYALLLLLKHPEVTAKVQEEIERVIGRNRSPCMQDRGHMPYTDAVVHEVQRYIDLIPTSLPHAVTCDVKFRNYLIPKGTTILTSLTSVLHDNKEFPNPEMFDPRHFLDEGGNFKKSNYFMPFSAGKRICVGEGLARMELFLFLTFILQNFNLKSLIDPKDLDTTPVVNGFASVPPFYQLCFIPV

As for `NCC(O)c1ccc(O)cc1` (stereo not given), the molecule was called inactive in [1], in assay [2], in assay [3], in assay [5] and in assay [7]. The Potency result in [4], in assay [6] and in [8] was “inactive” each time.
Consider `N[C@@H]1C[C@H]1c1ccccc1`, for which the result in assay [9], in assay [11] and in assay [13] was inactive. In addition, the Potency entry in assay [10] and in assay [12] was “inactive” each time.
As to `CCCC(C)(COC(N)=O)COC(=O)NC(C)C` (stereo not given), the outcome in [1], in assay [2], in assay [3], in [9], in [14] and in assay [5] was inactive. The result in assay [11], in assay [7] and in assay [13] was inactive. Further, in [15], the activation was -37.8%. Besides, the Potency result in [6], in assay [12] and in assay [8] was “inactive” each time.
Turning to `C[C@]12C/C(=C/O)C(=O)C[C@@H]1CC[C@@H]1[C@@H]2CC[C@@]2(C)[C@H]1CC[C@]2(C)O`, the call in assay [2] was inactive. Also, the Potency in [8] was 50.1 µM (active).
In the case of `Oc1ccccc1-c1ccccc1`, the molecule was called inactive in assay [1], in [2] and in assay [3]. Also, the Potency entry in assay [4], in assay [6] and in [8] was “inactive” each time.
For `O=c1[nH]c2ccccc2n1C1CCN(CCCC(c2ccc(F)cc2)c2ccc(F)cc2)CC1`, the outcome in [9], in [5], in assay [7] and in [13] was inactive. Further, the Potency result in assay [16] and in assay [4] was “inactive” in each case. The Potency in [17] was 10 µM (active).
As for `Cc1ccc(S(=O)(=O)N[C@@H](CCCCN)C(=O)CCl)cc1`, the molecule was called inactive in assay [9], in [11] and in assay [13]. In addition, the Potency in [10] is 11.2 µM (active). The Potency entry in assay [18] is “inactive”.
On to `N#CC(C#N)=Cc1ccc(O)c(O)c1`, for which the call in assay [9] and in assay [13] was inactive. In addition, the Potency in assay [16] was 7.94 µM (active). Besides, the Potency entry in [19] and in [20] was “inactive” in each case.
Consider `Clc1ccc(COC(Cn2ccnc2)c2ccc(Cl)cc2Cl)cc1` (stereo not given), for which the molecule was classed as inactive in assay [1], in assay [2], in [3], in [14], in assay [5] and in [7].
`Cc1nc2n(c(=O)c1CCN1CCC(c3noc4cc(F)ccc34)CC1)CCCC2`: the Potency in assay [19] is 3.16 µM (active); in assay [12] it was 12.6 µM (active).
In the case of `C=C(C)[C@H]1Cc2c(ccc3c2O[C@@H]2COc4cc(OC)c(OC)cc4[C@@H]2C3=O)O1`, the Potency in assay [20] is 1 µM (active).
For the molecule `CCC(COC(=O)c1cc(OC)c(OC)c(OC)c1)(c1ccccc1)N(C)C` (stereo not given), the result in assay [5] and in [7] was inactive.
For `CCCN(CCC)CCc1cccc2c1CC(=O)N2`, the Potency result in [16] and in assay [20] was “inactive” throughout. In addition, the Potency in assay [19] was 3.16 µM (active).
